Compounds with a hit are over-represented: about 1.7% of the library has one in this group of screens.
BJeLR lethal – BJeLR cell viability loss; BJeLR (HRASV12) viability, CellTiter-Glo ATP luminescence, 48 h; inhibition, % (concentration not given with the values); actives 0.17% (n = 300,000); AID 1554; in the data active means inhibition above about 50%; inconclusive means no clear call, values can overlap the other calls
Vc quorum ag – inducers of Vibrio cholerae quorum light production without autoinducers; V. cholerae BH1578 lux reporter, luminescence, 6 h; activation, % at 18.7 µM; actives 0.16% (n = 350,000); AID 588436; in the data active means activation mostly above about 9.7%, no sharp cut-off; inconclusive means no clear call, values can overlap the other calls; inactive means mostly below about 3.7%
DUSP3 inh – inhibitors of human VHR1 phosphatase (DUSP3) | P51452 | inhibition, % at 13.3 µM | actives 0.52% (n = 290,000) | AID 1654 | recombinant VHR phosphatase, pNPP absorbance; in the data active means inhibition above about 50%
Target sequence (P51452 whole entry, looked up): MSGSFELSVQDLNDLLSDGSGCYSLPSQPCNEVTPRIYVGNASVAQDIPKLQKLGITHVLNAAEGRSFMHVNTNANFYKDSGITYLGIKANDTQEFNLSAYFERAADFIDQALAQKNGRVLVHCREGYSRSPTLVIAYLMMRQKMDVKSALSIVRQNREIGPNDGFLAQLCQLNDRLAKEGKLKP
MazF activator – activators of E. coli MazEF toxin-antitoxin RNase; actives 0.32% (n = 350,000); P0AE70; activation, % at 20 µM; AID 504720; FAM/BHQ RNA-DNA oligo cleavage fluorescence, 5 h; in the data active means activation above about 50%
Target sequence (P0AE70 whole entry, looked up): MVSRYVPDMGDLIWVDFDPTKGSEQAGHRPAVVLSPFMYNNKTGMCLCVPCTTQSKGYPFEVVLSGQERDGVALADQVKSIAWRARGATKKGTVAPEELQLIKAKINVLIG
SARS 3CLpro inh-1 – SARS-CoV 3CLpro protease inhibition; P0C6X7; recombinant SARS-CoV 3CLpro, quenched FRET peptide cleavage; inhibition, % at 6 µM; actives 0.14% (n = 290,000); in the data active means inhibition above about 12%
PfHsp40 rescue – restores yeast growth despite PfHsp40 toxicity; S. cerevisiae expressing PfHsp40, growth rescue, ATP luminescence; growth rescue, % at 12.5 µM; actives 0.68% (n = 340,000); AID 504582; in the data active means growth rescue above about 28%, passing the limit was not always enough; inconclusive means no clear call, values can overlap the other calls;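 further: yeast W303a lacking pdr1 and pdr3 grown in galactose medium; growth measured after three days at 30 °C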
SARS 3CLpro inh-2 – SARS 3CLpro inhibition, confirmation assay | shares compounds with SARS 3CLpro inh-1 | inhibition, % at 6 µM | QFRET protease activity assay | actives 36% (n = 380); in the data active means inhibition above about 13%
Large screens that a line does not name were inactive (follow-up assays come after a bar, where shown).

CC(C)CC1NC(=O)c2cc3ccccc3cc2-n2c1nc1cc(Cl)ccc1c2=O (configuration not stated)	none (no result: BJeLR lethal, DUSP3 inh, SARS 3CLpro inh-1, PfHsp40 rescue)
CC(=O)Nc1cc(-c2ccc(N(C)C)cc2)cn2c(-c3ccc(F)c(Cl)c3)cnc12	none (no result: BJeLR lethal, DUSP3 inh, MazF activator, SARS 3CLpro inh-1, PfHsp40 rescue)
CC1=Nc2cccc3cccc(c23)N1C	SARS 3CLpro inh-1 12.7 | SARS 3CLpro inh-2 inactive
Nc1cc2nn(-c3ccccc3)nc2cc1Cl	SARS 3CLpro inh-1 12.4 | SARS 3CLpro inh-2 inactive
Cc1ccc(/C=C(\C#N)C(=O)NCC2CCCO2)o1 (configuration not stated)	PfHsp40 rescue inconclusive
COc1ccc(NC(C)C(=O)N/N=C/c2ccccc2OCc2cccc(Br)c2)cc1 (configuration not stated)	none
CCOc1ccccc1C1CC(=O)NC(SCC(=O)Nc2nccs2)=C1C#N (configuration not stated)	none
CCCc1nc(C)cc(N2CCN(c3ccccc3)CC2)n1	none
COc1cc2cc(C)c(Br)c(OC)c2cc1OC	none (no result: BJeLR lethal, Vc quorum ag, DUSP3 inh, SARS 3CLpro inh-1)
Cc1ccc(C2=NN(C(=O)CCl)C(c3cccs3)C2)o1 (configuration not stated)	SARS 3CLpro inh-1 14.3 | SARS 3CLpro inh-2 59.4
CCc1cccc(CC)c1N(COC)C(=O)Cn1nnc2ccccc21	SARS 3CLpro inh-1 12.3 | SARS 3CLpro inh-2 13.4
CC(NC(=O)CCl)c1ccc(Cl)c(Cl)c1 (configuration not stated)	SARS 3CLpro inh-1 19.7 | SARS 3CLpro inh-2 40.0
CC(C)Oc1ccc(/C=N/NC(=O)c2nnn(-c3nonc3N)c2CN(C)c2ccccc2)cc1	SARS 3CLpro inh-1 13.9 | SARS 3CLpro inh-2 inactive
COc1cc(C2CC(c3cccs3)=NN2C(=O)CCl)ccc1OC(F)F (configuration not stated)	BJeLR lethal 95.8, SARS 3CLpro inh-1 55.6 | SARS 3CLpro inh-2 74.0
Cc1cc2oc(C(=O)Nc3ccc(S(N)(=O)=O)cc3)c(C)c2cc1Cl	none
Cc1c(OCC(=O)N[C@@H](Cc2c[nH]c3ccccc23)C(=O)O)ccc2c1oc(=O)c1ccccc12	SARS 3CLpro inh-1 13.8 | SARS 3CLpro inh-2 inactive
Cc1ccc(C(=O)NC(C#N)=C(Cl)Cl)cc1	SARS 3CLpro inh-1 13.0 (no result: Vc quorum ag, PfHsp40 rescue) | SARS 3CLpro inh-2 inactive
O=C(COC(=O)COc1ccc(Br)cc1)Nc1ccc2c(c1)OCCO2	none (no result: BJeLR lethal, DUSP3 inh, SARS 3CLpro inh-1)
CCCNC(=O)C1(C)CCN(C(=O)c2ccc(OC)cc2OC)C1 (configuration not stated)	none (no result: BJeLR lethal, DUSP3 inh, MazF activator, SARS 3CLpro inh-1, PfHsp40 rescue)
CN(C)c1nc(N)nc(-c2nc3ccccc3s2)n1	SARS 3CLpro inh-1 13.1 | SARS 3CLpro inh-2 inactive
CC(C)(C)C1CCc2onc(C(=O)Nc3cccnc3)c2C1 (configuration not stated)	SARS 3CLpro inh-1 13.6 | SARS 3CLpro inh-2 inactive
Cc1cc(C)c(S(=O)(=O)/N=C2\C=C(Nc3ccc(C(=O)O)cc3)C(=O)c3ccccc32)c(C)c1	SARS 3CLpro inh-1 12.6, PfHsp40 rescue inconclusive | SARS 3CLpro inh-2 inactive
COc1ccc(-c2cc(N)n(S(=O)(=O)c3c(F)c(F)c(F)c(F)c3F)n2)cc1OC	SARS 3CLpro inh-1 13.6 | SARS 3CLpro inh-2 inactive
CC(C)C12CN(C(=O)c3ccccc3[N+](=O)[O-])CC(C(C)C)(CN(C(=O)c3ccccc3[N+](=O)[O-])C1)C2=O	SARS 3CLpro inh-1 29.3 | SARS 3CLpro inh-2 34.8
COc1ccc(C2CC(c3cccs3)=NN2C(=O)CCl)cc1OC (configuration not stated)	SARS 3CLpro inh-1 74.3 | SARS 3CLpro inh-2 81.4
O=C(Nc1nc(-c2cccc([N+](=O)[O-])c2)cs1)c1cccc([N+](=O)[O-])c1C(=O)O	SARS 3CLpro inh-1 17.5 | SARS 3CLpro inh-2 inactive
COc1ccc(Nc2oc(COc3ccc(C)cc3)nc2C#N)cc1	SARS 3CLpro inh-1 12.7, PfHsp40 rescue inconclusive (no result: Vc quorum ag) | SARS 3CLpro inh-2 inactive
O=C(CN1CCSCC1)N1CCc2[nH]c3ccc(Br)cc3c2C1	SARS 3CLpro inh-1 21.9 (no result: Vc quorum ag, MazF activator, PfHsp40 rescue) | SARS 3CLpro inh-2 75.2
COc1ccc(F)cc1-c1cc(C(=O)NCc2cc(C(F)(F)F)cc(C(F)(F)F)c2)[nH]n1	none (no result: BJeLR lethal, DUSP3 inh, MazF activator, SARS 3CLpro inh-1, PfHsp40 rescue)
COc1ccc(S(=O)(=O)Nc2ccc(F)cc2)cc1N(C)S(=O)(=O)c1ccc(Cl)cc1	SARS 3CLpro inh-1 17.0 | SARS 3CLpro inh-2 inactive
COc1ccc(/C(N)=N/OC(=O)CSc2ccccc2)cc1OC	SARS 3CLpro inh-1 12.7 | SARS 3CLpro inh-2 inactive
Cc1cc(Cl)cc2c(N=Nc3ccccc3C(=O)O)c(O)[nH]c12	none
COc1ccccc1CNC(=O)/C(C#N)=C/c1ccc(OC)c(OC)c1OC	none
c1ccc(Oc2ccc(-c3ccn[nH]3)cc2)cc1	none
Cc1ccc(C)c(S(=O)(=O)N2CCN(C(=O)c3ccc(N4CCCC4)c([N+](=O)[O-])c3)CC2)c1	SARS 3CLpro inh-1 12.8 | SARS 3CLpro inh-2 inactive
O=C(N/N=C/c1c(O)n(CCc2ccccc2)c(=O)[nH]c1=O)c1ccccc1O	none
C[C@H](CO)N1C[C@H](C)[C@@H](CN(C)S(=O)(=O)c2cn(C)cn2)OCc2cnnn2CCCC1=O	none (no result: BJeLR lethal, DUSP3 inh, SARS 3CLpro inh-1, PfHsp40 rescue)
CCOC(=O)[C@@H]1[C@H]2COc3cc(OC)ccc3[C@@H]2N2C(=O)N(c3cccc(Cl)c3)C(=O)[C@]12C	none
CCN1C[C@@H]2[C@@H]3C(=O)N(C)C(=O)[C@@H]3[C@](CC)(C(=O)OC)N2C1=NCc1ccccc1	none (no result: BJeLR lethal, DUSP3 inh, SARS 3CLpro inh-1)
CC(C)CNS(=O)(=O)c1ccc(CCC(=O)Nc2cc(Cl)ccc2Oc2ccccc2)cc1	SARS 3CLpro inh-1 12.4 | SARS 3CLpro inh-2 inactive
COc1ccc(CNC(=O)CN2CCC(NC(=O)c3ccc(OC)cc3)CC2)cc1	none
O=C(Oc1ccc2cccc(OC(=O)N3CCOCC3)c2c1)N1CCOCC1	SARS 3CLpro inh-1 12.6 | SARS 3CLpro inh-2 inactive
CCOC(=O)Cc1csc(NC(=O)CN2CCN(c3ccccc3)CC2)n1	none
COc1ccc2cc3cc(C(=O)NCc4ccco4)oc3nc2c1	none
Cc1sc(NC(=O)CCl)c(C(=O)c2ccccc2)c1C	SARS 3CLpro inh-1 14.5 (no result: Vc quorum ag) | SARS 3CLpro inh-2 35.6
C[C@@H]1CN([C@@H](C)CO)C(=O)c2cc(NC(=O)C3CCCCC3)ccc2O[C@@H](C)CCCCO[C@@H]1CN(C)C(=O)CCCN(C)C	none (no result: BJeLR lethal, DUSP3 inh, SARS 3CLpro inh-1, PfHsp40 rescue)
COc1ccc(Cl)cc1NC(=O)CN(C)C(=O)CCc1nc2ccccc2c(=O)[nH]1	none (no result: BJeLR lethal, DUSP3 inh, SARS 3CLpro inh-1)
COc1ccc(NCC(=O)Nc2c(C)cccc2C)cc1S(=O)(=O)N1CCOCC1	none (no result: BJeLR lethal, DUSP3 inh, SARS 3CLpro inh-1, PfHsp40 rescue)
COC(=O)CC1COc2ccccc2N1C(=O)/C=C/c1ccccc1 (configuration not stated)	SARS 3CLpro inh-1 45.7 | SARS 3CLpro inh-2 inactive
CC(C)CN(CCC(=O)O)CC(C)C	SARS 3CLpro inh-1 14.2 | SARS 3CLpro inh-2 inactive
O=C(c1ccoc1)N1CCN(c2cc(-c3cccc(F)c3)nc3cc(-c4cccc(Cl)c4)nn23)CC1	none (no result: BJeLR lethal, DUSP3 inh, SARS 3CLpro inh-1, PfHsp40 rescue)
CCNC(=S)Nc1ccc(Cl)cc1	none
Cc1ccc(C(=O)NC(=C(Cl)Cl)S(=O)(=O)c2ccccc2)cc1	SARS 3CLpro inh-1 21.2 | SARS 3CLpro inh-2 27.8
O=C(/C=C/c1ccc(Cl)c([N+](=O)[O-])c1)NCc1cccnc1	SARS 3CLpro inh-1 17.9 (no result: DUSP3 inh) | SARS 3CLpro inh-2 18.5
COc1ccc(C2C(C(=O)c3cccs3)=C(O)C(=O)N2c2nncs2)cc1 (configuration not stated)	none
Cc1cc(-c2ccccc2)n(-c2ccccc2)n1	none

Screens as filed in PubChem BioAssay.
